Compound activity: PubChem BioAssay, several laboratories
CatB mix inh – human cathepsin B inhibition by mixtures | P07858 | Purified cathepsin B, AMC dipeptide fluorescence, compound mixtures | inhibition, %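 (ten-compound pools at 5 µM per compound and 50 µM total)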 | hit rate 0.06% among 62,000; in the data active = inhibition above about 22%, passing the limit was not always enough;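 note: 0% = enzyme without compound and 100% = no enzyme blank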
CatB inh – blocks human cathepsin B protease activity; purified cathepsin B, fluorogenic substrate, fluorescence; inhibition, %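 (tested at 10 µM)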; hit rate 0.1% among 63,000; in the data active = inhibition above about 21%;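 note: 0% = enzyme with no compound and 100% = no enzyme blank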
mHtt clearance – compounds clearing mutant huntingtin protein; hit rate 0.42% among 47,000; HeLa Exon1htt(103Q)mCFP, aggregate imaging; zero = plate's median compound well; inhibition, % at 1.5 µM;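 active = inhibition of aggregate fluorescence above about 70%, also judged a hit by eye on the cell image, limit read from the data, passing the limit was not always enough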;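 note: cells exposed to compound for three days before fixation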
CatS inh – inhibitors of human cathepsin S. P25774. recombinant cathepsin S, AMC dipeptide fluorescence, pooled mixtures. inhibition, %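 (tested at 5 µM per compound within 10-compound mixtures)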. hit rate 0.06% among 62,000; in the data active = inhibition above about 32%, passing the limit was not always enough;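 note: 0% = enzyme without compound and 100% = blank without enzyme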
CatL inh – blocks human cathepsin L protease activity; purified cathepsin L, fluorogenic substrate, fluorescence; hit rate 0.17% among 58,000; inhibition, %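 (tested at 10 µM)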; in the data active = inhibition above about 45%;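 note: 0% = enzyme with no compound and 100% = no enzyme blank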
Target sequence (P07711 114-288 limits assumed): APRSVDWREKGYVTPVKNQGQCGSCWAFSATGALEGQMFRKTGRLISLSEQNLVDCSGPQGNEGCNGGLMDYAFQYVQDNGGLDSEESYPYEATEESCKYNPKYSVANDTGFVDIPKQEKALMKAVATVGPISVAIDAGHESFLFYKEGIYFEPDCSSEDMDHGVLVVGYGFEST
Target sequence (P07711 292-333 limits assumed): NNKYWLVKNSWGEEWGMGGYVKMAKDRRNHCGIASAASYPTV
Numbers without * were called inactive; u = inconclusive; x = no result shown. The list is not random: actives were taken first. Their share in the collection is about 0.52%.

SMILES	CatB mix inh	CatB inh	mHtt clearance	CatS inh	CatL inh
COc1ccc(OC)c(NC(=O)Cn2cc(C(=O)c3ccco3)c3ccccc32)c1	-3	3	76*	-5	-4
O=S(=O)(c1ccccc1)N1CCN(S(=O)(=O)c2ccccc2)C1	3	4	-6	-4	7
CC1CCN(C(=O)CSc2ccc3nnc(-c4ccc(F)cc4)n3n2)CC1	-1	-4	x	5	3
O=C(N/C(=C/c1ccc(Br)cc1)c1nc2ccccc2[nH]1)c1ccco1	x	x	80*	x	x
O=C(CSc1nnc(-c2cccs2)n1-c1ccccc1)NCc1ccc2c(c1)OCO2	-4	3	73*	-5	-3
CCC(=O)Nc1ccc(C(=O)n2nc(C)cc2C)cc1	1	6	x	1	-4
COc1ccc(N2CCC(CNC(=O)Nc3ccc(C)c(C)c3)C2)cc1 (stereo unspecified)	1	41*	x	4	-4
COc1ccc(NC2=NCC(=O)N2c2ccccc2)c(OC)c1	0	2	x	6	-3
CCCCN(C)C(=O)c1c[nH]c2ccc(S(=O)(=O)N3CCOCC3)cc2c1=O	-6	-2	x	-2	11
COc1ccccc1N=Cc1nc(-c2ccccc2)oc1OC(C)=O	33*	41*	35	15	16
COC(=O)CCC(=O)Nc1ccc(Br)cc1	2	2	-34	2	-6
O=C(NCc1ccccc1)N[C@@H](Cc1c[nH]c2ccccc12)C(=O)O	-2	5	x	1	6
COCCNC(=O)C(c1ccccc1)N(C(=O)Cn1nnc2ccccc21)c1cccnc1 (stereo unspecified)	23	1	x	22	x
CCC(=NCc1ccco1)c1c(C(F)(F)F)[nH]n(-c2nc3ccccc3s2)c1=O	x	x	-53	x	x
COc1ccc(-c2nnc(SCC(=O)OC3CCCCC3)o2)cc1OC	0	0	72*	-3	1
COc1ccc(S(=O)(=O)n2nc(OC(=O)c3ccco3)cc2N)cc1	67*	78*	-35	16	14
CCc1ccc(NC(=O)c2cnn3ccccc23)cc1	x	x	30	x	x
COc1ccccc1OCC(=O)Nc1oc(-c2ccccc2)c(-c2ccccc2)c1C#N	-3	55*	-61	4	x
COc1ccc(S(=O)(=O)n2nc(OC(=O)c3ccccc3Br)cc2N)cc1	-2	3	x	-22	-8
CCn1c(=S)[nH]c2nc3c(cc2c1=O)CCCC3	x	x	71*	x	x
O=C(NCc1ccc(F)cc1)c1cnn2ccccc12	x	x	75*	x	x
Cc1nc(CCNC(=O)COc2ccccc2)cs1	0	5	74*	-3	2
CCN(CC)Cc1c(O)ccc2occ(C(=O)c3ccc(OC)cc3)c12	x	x	53	x	x
CC(C)c1ccc(S(=O)(=O)N2CCN(C(=O)c3cccc(F)c3)CC2)cc1	6	7	50	-14	-1
C=CCSC1=C(C#N)C(c2ccc(OCC)cc2)CC(=O)N1 (stereo unspecified)	-4	2	-22	u	102*
SMILES	CatB mix inh	CatB inh	mHtt clearance	CatS inh	CatL inh
COc1ccc(CN2CCN(C)CC2)cc1OCc1ccccc1	2	3	74*	1	19
CC(C)OC(=O)c1c2nc3ccccc3nc2n2c1[nH]c(=O)c1ccccc12	0	3	x	-3	-28
CCN(CC)Cc1c(O)ccc2c([N+](=O)[O-])c(C)n(-c3ccc(OC)cc3)c12	x	x	71*	x	x
CC1CCc2cc(F)ccc2N1C(=O)C1(C)CC1(Cl)Cl (stereo unspecified)	x	x	27	x	x
CC(c1nnc(SCC(=O)NC(=O)NCc2ccco2)n1-c1ccc(Cl)cc1)N(C)C (stereo unspecified)	-5	5	x	2	61*
CC(C)C(=O)N1CCN(c2ccc(NC(=O)c3cccs3)cc2)CC1	x	x	79*	x	x
COc1cc(C(C(=O)NC(C)(C)C)N(Cc2ccc3c(c2)OCO3)C(=O)c2cnccn2)cc(OC)c1OC (stereo unspecified)	x	x	14	x	x
CCCCC(=O)C1=C(N2CCCC2)CC(C)(C)CC1=O	x	x	72*	x	x
CCOC(=O)c1sc2nc(SCC#N)n(CCCN3CCCC3=O)c(=O)c2c1C	2	1	-17	1	4
